From PubChem BioAssay
mHTT CaM bind = inhibitors of human mutant huntingtin-calmodulin interaction. 190,000 tested, 3.6% active. AID 1671202. inhibition, % at 15 µM. AlphaScreen His-mHTT/GST-CaM binding, luminescence;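 also: 0% = both proteins with DMSO and 100% = one protein alone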
Target sequence (P42858 whole entry, looked up, stated change not applied): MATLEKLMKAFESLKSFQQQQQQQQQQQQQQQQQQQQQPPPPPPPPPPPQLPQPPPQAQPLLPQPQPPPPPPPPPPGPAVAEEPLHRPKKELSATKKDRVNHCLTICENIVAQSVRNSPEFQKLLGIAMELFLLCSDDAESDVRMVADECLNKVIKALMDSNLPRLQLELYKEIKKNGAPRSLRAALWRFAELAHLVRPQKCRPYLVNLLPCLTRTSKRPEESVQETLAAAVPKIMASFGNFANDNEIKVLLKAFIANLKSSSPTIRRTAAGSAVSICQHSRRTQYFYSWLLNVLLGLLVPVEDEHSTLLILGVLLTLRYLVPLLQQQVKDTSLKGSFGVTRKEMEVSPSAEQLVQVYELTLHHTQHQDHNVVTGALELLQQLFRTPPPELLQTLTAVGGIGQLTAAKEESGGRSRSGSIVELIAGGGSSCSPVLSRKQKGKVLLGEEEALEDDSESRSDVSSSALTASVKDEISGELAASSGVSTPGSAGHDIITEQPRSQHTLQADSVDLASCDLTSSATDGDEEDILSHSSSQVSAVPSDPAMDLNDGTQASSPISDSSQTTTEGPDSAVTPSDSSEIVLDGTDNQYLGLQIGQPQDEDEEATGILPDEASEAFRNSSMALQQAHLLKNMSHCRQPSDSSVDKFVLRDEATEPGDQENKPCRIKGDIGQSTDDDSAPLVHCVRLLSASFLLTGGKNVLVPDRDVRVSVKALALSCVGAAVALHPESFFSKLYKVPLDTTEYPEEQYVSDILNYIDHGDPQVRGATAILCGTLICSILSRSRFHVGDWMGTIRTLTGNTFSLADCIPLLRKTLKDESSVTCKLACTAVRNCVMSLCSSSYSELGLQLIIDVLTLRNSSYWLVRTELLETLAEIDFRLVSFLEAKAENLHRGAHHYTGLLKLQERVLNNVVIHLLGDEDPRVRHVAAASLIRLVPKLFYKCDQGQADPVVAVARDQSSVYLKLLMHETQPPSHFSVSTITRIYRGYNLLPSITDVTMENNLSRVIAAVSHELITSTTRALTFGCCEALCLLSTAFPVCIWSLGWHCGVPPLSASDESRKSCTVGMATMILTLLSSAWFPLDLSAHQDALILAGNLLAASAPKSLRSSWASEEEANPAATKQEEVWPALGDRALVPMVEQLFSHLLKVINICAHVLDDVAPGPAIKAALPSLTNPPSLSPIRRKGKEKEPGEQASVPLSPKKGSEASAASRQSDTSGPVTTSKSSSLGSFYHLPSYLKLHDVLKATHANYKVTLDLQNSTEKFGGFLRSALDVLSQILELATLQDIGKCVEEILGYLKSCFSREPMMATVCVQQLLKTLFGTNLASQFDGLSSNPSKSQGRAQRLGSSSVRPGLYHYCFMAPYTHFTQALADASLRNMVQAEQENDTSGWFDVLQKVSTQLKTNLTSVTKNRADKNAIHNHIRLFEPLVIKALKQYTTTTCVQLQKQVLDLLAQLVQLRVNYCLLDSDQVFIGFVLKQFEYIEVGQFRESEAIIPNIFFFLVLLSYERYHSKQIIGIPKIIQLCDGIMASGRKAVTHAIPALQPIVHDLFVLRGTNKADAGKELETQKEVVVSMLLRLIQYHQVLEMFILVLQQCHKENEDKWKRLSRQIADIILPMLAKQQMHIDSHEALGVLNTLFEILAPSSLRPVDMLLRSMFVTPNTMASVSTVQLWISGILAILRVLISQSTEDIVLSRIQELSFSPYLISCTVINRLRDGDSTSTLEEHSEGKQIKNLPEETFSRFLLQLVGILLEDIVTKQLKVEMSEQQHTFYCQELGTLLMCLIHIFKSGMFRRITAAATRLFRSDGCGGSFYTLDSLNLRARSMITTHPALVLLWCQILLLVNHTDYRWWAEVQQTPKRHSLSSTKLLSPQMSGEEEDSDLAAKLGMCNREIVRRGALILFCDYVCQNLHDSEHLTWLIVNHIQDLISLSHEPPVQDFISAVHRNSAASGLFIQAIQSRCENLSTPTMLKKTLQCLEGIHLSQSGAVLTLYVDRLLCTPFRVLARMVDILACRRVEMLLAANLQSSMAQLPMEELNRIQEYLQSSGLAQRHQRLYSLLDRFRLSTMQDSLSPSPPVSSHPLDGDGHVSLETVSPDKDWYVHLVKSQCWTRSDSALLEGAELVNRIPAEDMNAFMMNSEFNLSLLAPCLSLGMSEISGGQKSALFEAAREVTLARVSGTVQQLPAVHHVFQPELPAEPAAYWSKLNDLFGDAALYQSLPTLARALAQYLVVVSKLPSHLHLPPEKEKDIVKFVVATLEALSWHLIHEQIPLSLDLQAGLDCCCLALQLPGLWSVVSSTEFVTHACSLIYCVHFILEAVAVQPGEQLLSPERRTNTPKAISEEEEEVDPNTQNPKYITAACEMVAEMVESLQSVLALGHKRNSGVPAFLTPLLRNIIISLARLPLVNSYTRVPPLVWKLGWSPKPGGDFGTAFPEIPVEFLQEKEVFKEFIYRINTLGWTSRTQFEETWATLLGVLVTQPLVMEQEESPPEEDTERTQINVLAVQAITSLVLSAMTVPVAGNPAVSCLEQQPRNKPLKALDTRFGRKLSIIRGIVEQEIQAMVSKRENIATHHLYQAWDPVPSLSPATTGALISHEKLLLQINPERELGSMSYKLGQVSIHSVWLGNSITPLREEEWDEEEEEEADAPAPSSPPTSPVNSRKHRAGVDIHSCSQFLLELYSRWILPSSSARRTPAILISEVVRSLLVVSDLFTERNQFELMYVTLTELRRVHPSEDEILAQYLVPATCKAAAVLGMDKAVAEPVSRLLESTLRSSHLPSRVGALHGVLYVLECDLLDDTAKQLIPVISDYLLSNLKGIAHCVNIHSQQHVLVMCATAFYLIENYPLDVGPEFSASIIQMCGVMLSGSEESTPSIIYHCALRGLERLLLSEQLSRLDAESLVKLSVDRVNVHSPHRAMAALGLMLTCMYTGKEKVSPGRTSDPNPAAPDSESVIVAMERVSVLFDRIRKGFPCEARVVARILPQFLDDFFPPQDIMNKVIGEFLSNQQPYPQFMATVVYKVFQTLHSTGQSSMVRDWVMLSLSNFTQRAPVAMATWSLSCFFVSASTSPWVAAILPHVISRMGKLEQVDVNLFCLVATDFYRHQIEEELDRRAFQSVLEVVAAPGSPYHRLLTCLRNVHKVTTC
Pf apPOL block = Pf-apPOL DNA polymerase inhibition | Recombinant Pf-apPOL, molecular beacon fluorescence, 1.5 h | inhibition, % at 10 µM | 210,000 tested, 0.25% active
Numbers without * were called inactive; x = no result shown; ! = a repeat was not active. Only a selection was taken, and hits are over-represented in it overall. Rule as the data show it: active = inhibition above about 50%; inactive = the rest.

SMILES	mHTT CaM bind	Pf apPOL block
CN(C)c1ccc(C2NC(=O)c3c(sc4c3CCCC4)N2)cc1 (stereo not given)	26	12
CCCNC(=O)c1ccnc(-c2ccc(C)s2)c1	-6	26
COc1cc(C=C2Oc3cc(O)ccc3C2=O)cc(OC)c1OC	-7	-8
COc1ccc(-c2nc3cccnc3n2C2CCN(C(=O)NCc3cccc(F)c3)C2)cc1 (stereo not given)	41	-7
Cc1ccc(C2C(C#N)=C(N)Oc3c2sc2ccccc32)o1 (stereo not given)	86*	7
O=C1CSC(c2ccc([N+](=O)[O-])cc2)N1c1ccc(F)cc1F (stereo not given)	3	-2
COc1cc2c(cc1OC)C(C1=NC(C)(C)Cc3ccccc31)=NC(C)(C)C2	13	-2
Cc1cc(C)c(S(=O)(=O)N2CCCC(C)(C(=O)NCc3cccc(F)c3)C2)c(C)c1 (stereo not given)	8	-2
O=C1Nc2ccc(F)cc2/C1=C/c1ccc(F)cc1	17	0
CC(=O)Nc1nonc1N1C(=N)S/C(=C\c2ccc(-c3ccc(F)c(Cl)c3)o2)C1=O	26	1
COc1ccc(-c2[nH]nc3c2C2(C(=O)N(CC(=O)O)c4ccccc42)C(C#N)=C(N)O3)cc1 (stereo not given)	0	72*
C=CCN(CC=C)S(=O)(=O)c1ccc(C(=O)N=c2sc3ccccc3n2C)cc1	-5	3
CCCC(=O)NC(c1ccccc1Cl)c1ccc2cccnc2c1O (stereo not given)	100*	0
COCCCNC(=O)c1cnn2c(C)c(Cc3ccccc3C)c(C)nc12	42	-8
CCCN(Cc1cc(-c2cc(C)ccc2C)on1)C(C)=O	9	-6
CCCn1cnnc1C1CCN(C(=O)c2ccc(F)cc2)CC1	-2	-4
O=C(CC1CCNCC1)N1CCC(CCOc2cccnc2)CC1	-1	-6
O=C1CCN(CCc2ccccc2)CCN1[C@H](CSc1ccc(Br)cc1)Cc1ccccc1	75*!	-3
C[C@@H](c1ccccc1)N1C[C@H](COCc2ccccc2)Oc2cc(N3CCC[C@H]3C(N)=O)ccc2S1(=O)=O	6	-6
CCOc1cc(/C=C2\Sc3ccccc3C2=O)cc(I)c1O	71*	-6
Cc1ncc(CO)c2cc(C(=O)Nc3ccc(Cl)cc3)c(=O)oc12	-4	-4
Cc1cccc([C@H]2[C@@H]3C=CCC[C@@]3(C)C(=O)N2Cc2ccccc2)c1	5	-6
NNc1nc2ccccc2s1	86*	-4
Cc1cc(NC(=O)NCCCSc2nnnn2-c2ccccc2)no1	-7	-7
Cn1ccnc1SCc1cc(=O)c(OC(=O)CC2CCCCC2)co1	14	-4
SMILES	mHTT CaM bind	Pf apPOL block
O=C1N(CN2CCN(c3ccccn3)CC2)c2ccccc2C12OCCCO2	1	-7
Brc1ccc(C2Oc3ccccc3C3CC(c4cccs4)=NN32)o1 (stereo not given)	100*	-57
CCC[C@H]1[C@@H](OC(=O)NCCc2c[nH]c3ccccc23)CC[C@@]23CCCN2C(=O)CCC[C@@H]13	65*	0
O=c1c2ccccc2c(-c2ccc(Cl)cc2)nn1-c1cc(N2CCNCC2)ccc1[N+](=O)[O-]	98*	2
COc1ccc(C(=O)N2CCCC(COc3cccc(C(=O)NC4CC4)c3)C2)c(C)c1 (stereo not given)	6	-4
Cn1nc(C(=O)NCc2ccc(F)cc2)c2c1CCN(C(=O)c1cccc(F)c1)C2	-3	-8
COc1ccc(OC)c(C2C(C(=O)Nc3cc(C)ccn3)=C(C)NC3=C2C(=O)CC(C)(C)C3)c1 (stereo not given)	17	4
COc1cc2c(cc1OC)C(c1ccc(Cl)cc1)OC1=C2C(=O)c2ccccc21 (stereo not given)	68*!	-1
Cn1nc(C(=O)NCc2ccc3c(c2)OCO3)c2c1CCN(C(=O)c1cccs1)C2	11	0
COc1ccccc1/C=C/CN1CCN(c2ccccc2)CC1	32	-4
CC(=O)Nc1ccc(S(=O)(=O)N2CCN(Cc3ccccc3)CC2)cc1	15	-1
O=C(CCc1nc2ccccc2n(Cc2c(F)cccc2Cl)c1=O)NCc1ccccc1	55*	-7
Cn1cc(C2=CCN(C(=O)NCc3cccc(F)c3)CC2)c2cccnc21	50*	-5
Cc1noc(C)c1C1CCCN1C(=O)c1c(Br)cnn1C (stereo not given)	-7	-3
Cc1nc2c(C(=O)NCCC3=CCCCC3)cnn2c(C)c1Cc1ccc(F)cc1	14	-7
CC(C)(C)OC(=O)NC1(CO)COC(C)(C)OC1	0	-8
O=C(O)c1ccccc1SC/C=C/c1ccccc1	-5	-2
CCn1cnnc1C1CCCCN1C(=O)CCc1c[nH]c2ccccc12 (stereo not given)	56*	0
Cc1nc2c(ccc3nc(NC(=O)c4ccc(Cl)s4)sc32)s1	-3	5
COc1ccc(CC(=O)Nc2cccc(Cl)c2)cc1OC	x	-1
O=c1c2ccccc2n(Cc2nc(-c3cccs3)no2)c(=O)n1Cc1ccco1	2	20
O=C(COc1ccc(Cl)cc1)N1CCN(c2nc(CN3CCCCC3)cs2)CC1	50*	-3
CCCn1cc2c3c(cccc31)CN(C(=O)Nc1ccc(OC)cc1)CC2	13	0
O=[N+]([O-])c1ccccc1-c1cc(-c2cc(Cl)ccc2O)n[nH]1	100*	2
O=C(C1CCN(Cc2cccc(OCc3ccccc3)c2)CC1)N1CCOCC1	1	-4
SMILES	mHTT CaM bind	Pf apPOL block
C[C@@H](c1ccccc1)N1C[C@H](COCc2ccccc2)Oc2cc(N3CC[C@H](N(C)C)C3)ccc2S1(=O)=O	100*	-6
Cc1noc(C)c1CC(=O)N1CCCn2cc(-c3ccccc3F)nc21	4	0
CCOc1cc(/C=C2\C(=O)ON=C2C)cc(Br)c1OCc1ccc(F)cc1	75*	-4
O=C1c2ccccc2C(=O)c2c1oc1c3c(ccc21)OCN(CC1CCCO1)C3 (stereo not given)	40	10
CC(C)C1C(=O)N(Cc2cn(CCC3OCCO3)nn2)CCS(=O)(=O)N1Cc1ccc(-c2ccc(F)cc2)cc1 (stereo not given)	53*	-7
CCOc1ccc(C(=O)Nc2ccc(Br)cc2)cc1Cl	-6	-3
COC(=O)c1ccc(OCC2c3cc(OC)c(OC)cc3CCN2C(=O)c2cc(OC)cc(OC)c2)cc1 (stereo not given)	-3	-2
Cc1cccc(CNC(=O)c2nn(C)c3c2CN(C(=O)COc2cccc(C)c2)CC3)c1	76*	-5
Cc1nc(C(F)(F)F)nc(Sc2n[nH]c(-c3ccccc3)n2)c1C	x	-9
CCn1cnc2ccc(-c3noc(CCc4c[nH]c5ccccc45)n3)cc21	100*	-3
O=C(CSc1nnc(-c2ccco2)c(-c2ccco2)n1)N1CCc2ccccc2C1	93*	1
CC(=O)Nc1nc(C)c(-c2csc(Nc3ccccn3)n2)s1	54*	-1
CN(C)c1ccc(CC2C(=O)Nc3ccccc32)cc1 (stereo not given)	x	6
O=C(NCc1ccccc1F)C1CCN(c2nn3c(=O)c4c(nc3s2)CCCC4)CC1	14	1
CC1=CC(C)(C)Nc2cc(CN(C)C)c(O)cc21	98*	-2
O=C(O)c1ccc(NC(=O)c2cccc(S(=O)(=O)NCc3ccccc3)c2)cc1	-3	-4
Cc1nn(-c2ccccc2)c(N2CCOCC2)c1[N+](=O)[O-]	x	-4
CC(C)Oc1ccc(Br)cc1/C=C(\C#N)c1nn(CCO)c(N)c1C#N	54*	-4
COc1ccc(OC)c(NC(=O)c2c(NCc3ccccn3)sc3c2CCCC3)c1	59*	-18
Cc1ccc(-c2nc(C(=O)N3CCN(C4CCCCC4)CC3)cs2)n1C	70*	-3
